High-throughput results: PubChem, National Center for Advancing Translational Sciences (NCATS)
Hits are enriched below; roughly 6.7% of the tested compounds scored in any of these assays.
SW480 rereplic: induces DNA re-replication in SW480 colon adenocarcinoma cells; actives 1.8% (n = 340,000); Potency, µM (series often up to 46.1 µM), without a hit: top-dose re-replication activation, actives largely listed as activators; SW480 DNA re-replication, Hoechst DNA content imaging, 48 h; AID 624297; note: % of control where 0% means no effect; nearly all actives have a fitted effect of over 55% in size
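SW480 cells exposed to compounds for 48 hr at 37 C, 5% CO2, then Hoechst-stained 40 min. Nuclear DNA content imaged by fluorescence scanning (405 nm excitation, 500-530 nm emission); re-replication scored as increased high-intensity nuclei.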
KB-V1 MDR tox: KB-V1 MDR subline cytotoxicity; KB-V1 MDR cells viability, CellTiter-Glo, 72 h; Potency, µM (doses to about 46.1 µM), most hits filed as cytotoxic; actives 3.4% (n = 400,000); AID 1347076; note: % is set by controls: 0 for no effect and ±100 for the full control effect; nearly all actives have a fitted effect of over 60% in size
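Readout: CellTiter-Glo luminescence, 10 min after addition. Cells: KB-V1 MDR subline, 72 h at 37 degrees C with compound. Analysis: corrected, normalized data fitted to concentration-effect curves.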
MCF10A rereplic: DNA re-replication induction in MCF 10a cells; MCF 10A DNA re-replication, Hoechst nuclear intensity, 48 h; Potency, µM (doses to about 46.1 µM), without a hit: at the highest dose activity, positive = re-replication, most hits filed as activators; actives 2.9% (n = 350,000); AID 624296; note: % of control where 0% means no effect; nearly all actives have a fitted effect of over 50% in size
KB-3-1 tox: KB-3-1 parental cell cytotoxicity. KB-3-1 viability, CellTiter-Glo ATP luminescence, 72 h. Potency, µM (series often up to 46.1 µM), hits mostly cytotoxic. actives 1.4% (n = 400,000); note: % is set by controls: 0 for no effect and ±100 for the full control effect; nearly all actives have a fitted effect of over 60% in size
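Parental KB-3-1 viability, qHTS format: 72 h compound exposure, 37 °C; CellTiter-Glo; media-only wells and DMSO plates as controls; concentration-effect fits on corrected data.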
PINK1 expr mod: changes PINK1 expression; PINK1 immunofluorescence, high-content cytometry, 24 h; Potency, µM (series often up to 76.6 µM), without a hit: at the highest dose activation (PINK1 increase), usual class: activators; actives 0.2% (n = 410,000); active = well fitted activation curve with a large enough effect; inconclusive = small, poorly fitted or top-dose-only effect; cell line not stated here; note: % of control where 0% means no effect; nearly all actives have a fitted effect of over 65% in size
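Readout is PINK1 immunofluorescence, quantified alongside mitochondrial, cell and nuclear markers by laser-scanning microplate cytometry. Cells from a stable line were exposed to compound titrations (5 concentrations) for 24 hours, with CCCP controls.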
* hit, by the source's call; i = inactive; ? = inconclusive; nt = no result given; [ ] = dose if it differs, or a comment. Unless noted, calls come from the whole dose curve; as a rule, active = well fitted curve in the direction sought with a large enough effect; inconclusive = small, poorly fitted or top-dose-only effect, or another doubt; inactive = no such curve, though single readings can be large; an effect the other way counts as inactive or inconclusive. Potency is the fitted concentration of half-maximal effect.

SMILES	SW480 rereplic	KB-V1 MDR tox	MCF10A rereplic	KB-3-1 tox	PINK1 expr mod
Cc1cccc(-c2nsc(SCC(=O)NCc3ccco3)n2)c1	-1%	21µM*	12%	i	3%
CCOc1ccc(-c2cn3ccccc3n2)cc1[N+](=O)[O-]	?	?	21µM*	i	1%
O=C(Cn1cnc2c(nnn2Cc2ccc(F)cc2)c1=O)N1CCN(c2ccccc2)CC1	-13%	9.2µM*	9%	i	2%
CCCCN1CCCC1C(=O)Nc1c(C)cc(C)cc1C (stereo not drawn)	7%	nt	6%	nt	nt
CCc1ccc2oc(C(=O)NCCc3ccc(OC)c(OC)c3)cc(=O)c2c1	nt	5.2µM*	nt	16µM*	4%
CCOC(=O)CNS(=O)(=O)c1ccc(S(=O)(=O)NC2CC2)cc1	-43%	i	?	i	-2%
COC(=O)c1cc2c(ccn2-c2ccc(F)cc2)n1Cc1ccc(OC(C)=O)cc1	-1%	?	?	i	16%
Cc1ccc(CNC(=O)c2ccc3c(c2)nc(C)n3-c2cccc(F)c2)cc1	nt	nt	nt	nt	-1%
COc1ccc(/C=C/C(=O)c2cc(C(=O)/C=C/c3ccc(OC)cc3)c(O)cc2O)cc1	nt	nt	nt	nt	1%
CSCC[C@H](NC(=O)c1ccc2c(c1)OCO2)c1nnc2ccccn12	-22%	i	2%	i	0%
C=CCn1c(O)c(N=NC(=S)Nc2cccc(OC)c2)c2ccccc21	-1%	?	-33%	2.3µM*	10%
O=C(NCc1cccnc1)/C(=C\c1ccc(-c2ccc(Cl)c(Cl)c2)o1)S(=O)(=O)c1ccccc1	?	4.1µM*	6.5µM*	i	-1%
Cc1noc(C)c1-c1nc(NCc2cccs2)c2ccccc2n1	nt	nt	nt	nt	3%
CCc1cccc(Nc2c3c(nc4ncnn24)CCC3)c1	0%	18µM*	1%	i	0%
CCc1nc2ccc(C(=O)NCCC(C)C)cn2c1N(C)Cc1ccc(OC)cc1	nt	i	nt	i	1%
COC(=O)C1=CN(C2CC2)C=C(C(=O)OC)C1c1ccc(C(=O)OC)cc1	4%	7.3µM*	?	i	3%[38.3 µM]
CC(C)CCNC(=O)CN1C(=O)CSc2ccc(S(=O)(=O)N3CCCCC3)cc21	nt	i	nt	i	2%
O=C(Cc1ccc(Cl)cc1)Nc1cccc(S(=O)(=O)N2CCCCC2)c1	-7%	i	?	?	14%
O=[N+]([O-])c1cc(S(=O)(=O)N2CCCCCC2)ccc1F	nt	i	4.6µM*	?	-2%
Cc1cc(N/N=C/c2ccc(N(C)C)cc2)nc(NCc2ccccc2)n1	21µM*	i	8.2µM*	i	5%
CCCCCc1ccc(S(=O)(=O)NCCc2ccncc2)cc1	-6%	3.3µM*	16%	?	6%[38.3 µM]
COc1ccc(N/C=C/C(=O)c2sc(-c3ccccc3)nc2C)cc1	?	18µM*	?	?	7%
Cc1cc(Cl)c(S(=O)(=O)Nc2cc(S(=O)(=O)N3CCOCC3)ccc2F)cc1OCC(N)=O	34%	i	0.65µM*	i	0%
COCCNC(=O)c1ccc2c(c1)nc(C)n2-c1cccc(F)c1	5%	21µM*	12%	i	-1%
Cc1cc(/C=N/NC(=O)c2ccc(CN3CCOCC3)cc2)c(C)n1-c1ccccc1	4%	16µM*	25%	i	-4%[38.3 µM]
SMILES	SW480 rereplic	KB-V1 MDR tox	MCF10A rereplic	KB-3-1 tox	PINK1 expr mod
O=c1cc(O)c2c(=O)n(C3CCCCC3)c3ccccc3c2o1	0%	4.1µM*	?	?	4%[38.3 µM]
CCn1c(/C=C/c2c(C)[nH]c3ccccc23)nc2ccccc2c1=O	?	i	?	i	?
CC1(C(=O)NS(=O)(=O)c2cccc(Cl)c2)CCN1C(=O)Cc1ccc(-c2ccccc2)cc1 (stereo not drawn)	nt	i	nt	i	0%
CN(C)S(=O)(=O)c1ccc(Cl)c(C(=O)Nc2ccc(S(=O)(=O)N3CCOCC3)cc2)c1	0%	i	?	i	3%
Cc1oc(-c2ccccc2NC(=O)C2CCCO2)nc1CNC(=O)c1[nH]c2c(C)ccc(C)c2c1C (stereo not drawn)	nt	nt	nt	nt	1%
O=C(Nc1cccnc1)c1cc2c(s1)-c1ccccc1OC2	14%	i	0%	i	0%
CCn1c2ccccc2c2cc(CNCc3ccc(OC)cc3OC)ccc21	?	i	7.3µM*	i	-2%
CC(=O)Nc1cccc(-c2ccnc3c2CC(C)(C(=O)NCc2ccc(N(C)C)cc2)O3)c1 (stereo not drawn)	nt	?	nt	10µM*	6%
CCc1c(C(=O)NCc2ccccc2Cl)[nH]c(C)c1C(C)=O	-1%	7.3µM*	?	i	1%
CC1Cc2ccccc2N1C(=O)CSc1nnc(-c2ccc(S(=O)(=O)N3CCCC3)cc2)o1 (stereo not drawn)	1%	2.1µM*	2%	i	9%[38.3 µM]
CCNC(=S)N(Cc1cccs1)Cc1cc2cc(OCC)ccc2[nH]c1=O	-5%	12µM*	-6%	i	-1%
COc1ccc(S(=O)(=O)N2CCCCC2)cc1NC(=O)CCOc1cc(C)ccc1C	-6%	i	4%	i	3%
CC(C)(O)C#Cc1ccc(CN2CCc3nnc(CNC(=O)c4cccc(F)c4)n3CC2)cc1	nt	nt	nt	nt	0%
O=C(COC(=O)c1ccc(NS(=O)(=O)c2cccs2)cc1)NCc1ccco1	?	?	9.2µM*	18µM*	4%
CN1C(=O)C(O)(C2COC(C)(C)CC2=O)c2cc(Br)ccc21 (stereo not drawn)	?	?	?	21µM*	3%
CC(C)[C@@H](NC(=O)OC(C)(C)C)c1cc(C(=O)c2c(-c3ccccc3)[nH]c3ccccc23)c(N)s1	nt	23µM*	nt	?	nt
O=C(NCc1n[nH]c(=S)n1-c1cccc(C(F)(F)F)c1)c1ccco1	-7%	i	1%	i	0%
CCCCn1c(N)c(N(CC(C)C)C(=O)CC2CCCC2)c(=O)[nH]c1=O	-3%	i	5%	i	1%
COC(=O)c1c(C)oc2ccc(NS(=O)(=O)c3cc(OC)ccc3OC)cc12	15%	10µM*	?	26µM*	1%
Cc1cc(F)ccc1NC(=O)C1CCN(C(=O)Nc2ccccc2)CC1	-62%	i	?	i	-1%
COc1ccc(OC)c(NC(=O)CSC2=C(C#N)C(c3ccco3)C3=C(CCCC3=O)N2)c1 (stereo not drawn)	16µM*	i	?	i	0%
CC(C)N1CCN(Cc2ccc(OC3CCCC3)cc2)CC1CCO (stereo not drawn)	3%	i	4.6µM*	i	3%
CCOc1ccc(-c2cn3c(n2)sc2cc(C(=O)NCCCN4CCCCCC4)ccc23)cc1	nt	?	nt	i	3%
